Laboratory results published in PubChem BioAssay (NCATS).
Inconclusive results are not listed. The source made the active and inactive calls. Unless noted, calls come from the whole dose curve; as a rule, active = well fitted inhibition curve with a large enough effect; inconclusive = small, poorly fitted or top-dose-only effect; inactive = flat fitted curve, though single readings scatter.

Key:
[1] = qHTS for identification of novel therapeutic agents for treatment of microphthalmiaassociated transcription factor (MiT) renal cell carcinoma (RCC) (AID 1963991; calls by dose curve); conditions: CellTiter-Glo, 48 h; for z-score: stronger effect = lower value; for Potency: active = Z-AUC below -0.8 in all three lines
How it was run: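 Three TFE3-fusion RCC lines (UOK109, UOK124, UOK145), 500 cells/well in complete medium, were treated with MIPE 4.0 compounds for 48 hours at 37 C. Viability was by CellTiter-Glo luminescence, normalized to DMSO (100%) and empty wells (0%); curves fitted over 11 concentrations.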

[2] = qHTS drug screen for cell cycle checkpoint inhibitors in PARPi-resistant BRCA-mutant ovarian cancer cell lines. (AID 1963452; calls by dose curve); conditions: PEO1/OlaR viability, CellTiter-Glo luminescence, 96 h; for Z-AUC: stronger effect = lower value
How it was run: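 PEO1, PEO4 and PEO1/OlaR ovarian cancer cells, 600 per well, exposed 96 h at 37C to a dilution series. Viability read by CellTiter-Glo luminescence, normalized to DMSO and empty wells; activity summarized as Z-AUC.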

[3] = test system: 3D7; experiment: qHTS profiling for inhibitors of Plasmodium falciparum proliferation (AID 504749); note: nearly all actives have a fitted effect of over 60% in size; conditions: P. falciparum in erythrocytes, SYBR Green DNA, 72 h; series mostly up to 28.7 µM
How it was run: (§1)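 Fluorescence of SYBR Green-bound parasite DNA, read at 485/535 nm, served as the growth measure. Infected erythrocytes were cultured with compound 72 h; artemisinin (0.29 uM) and DMSO wells defined the normalization range.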

[4] = test system: AA1029; experiment: as above; conditions: P. falciparum in erythrocytes, SYBR Green DNA, 72 h; series mostly up to 28.7 µM
How it was run: as §1

[5] = test system: AS120; experiment: as above; conditions: P. falciparum in erythrocytes, SYBR Green DNA, 72 h; series mostly up to 28.7 µM
How it was run: as §1

[6] = test system: ATS189; experiment: as above; conditions: P. falciparum in erythrocytes, SYBR Green DNA, 72 h; series mostly up to 28.7 µM
How it was run: as §1

[7] = test system: ATS95; experiment: as above; conditions: P. falciparum in erythrocytes, SYBR Green DNA, 72 h; series mostly up to 28.7 µM
How it was run: as §1

[8] = test system: C2A; experiment: as above; conditions: P. falciparum in erythrocytes, SYBR Green DNA, 72 h; series mostly up to 28.7 µM
How it was run: as §1

[9] = test system: CP185; experiment: as above; conditions: P. falciparum in erythrocytes, SYBR Green DNA, 72 h; series mostly up to 28.7 µM
How it was run: as §1

[10] = test system: CP191; experiment: as above; conditions: P. falciparum in erythrocytes, SYBR Green DNA, 72 h; series mostly up to 28.7 µM
How it was run: as §1

[11] = test system: CP192; experiment: as above; conditions: P. falciparum in erythrocytes, SYBR Green DNA, 72 h; series mostly up to 28.7 µM
How it was run: as §1

[12] = test system: CP194; experiment: as above; conditions: P. falciparum in erythrocytes, SYBR Green DNA, 72 h; series mostly up to 28.7 µM
How it was run: as §1

[13] = test system: CP201; experiment: as above; conditions: P. falciparum in erythrocytes, SYBR Green DNA, 72 h; series mostly up to 28.7 µM
How it was run: as §1

[14] = test system: CP203; experiment: as above; conditions: P. falciparum in erythrocytes, SYBR Green DNA, 72 h; series mostly up to 28.7 µM
How it was run: as §1

[15] = test system: CP211; experiment: as above; conditions: P. falciparum in erythrocytes, SYBR Green DNA, 72 h; series mostly up to 28.7 µM
How it was run: as §1

[16] = test system: CP215; experiment: as above; conditions: P. falciparum in erythrocytes, SYBR Green DNA, 72 h; series mostly up to 28.7 µM
How it was run: as §1

[17] = TFE3-RCC UOK109 viability, measured here: UOK109 Z-AUC
[18] = TFE3-RCC viability, measured here: UOK124 Z-AUC
[19] = TFE3-RCC viability, measured here: UOK145 Z-AUC
Potency is the fitted concentration of half-maximal effect.

For `COc1cc(C)c(C=CC(C)=CC=CC(C)=CC(=O)O)c(C)c1C`, the z-score [1, 17] was 0.993, the z-score [1, 18] was 0.342 and the z-score [1, 19] was 1.02.

`C=C1CCC2[C@](C)(CO)C(O)CC[C@]2(C)C1CC=C1C(=O)OCC1O` (some centres not stated) gave a z-score [1, 17] of 0.432, a z-score [1, 18] of -0.457 and a z-score [1, 19] of 1.09.

`C[C@]12C=CC(=O)N[C@@H]1CC[C@H]1[C@H]3CC[C@@H](C(=O)Nc4cc(C(F)(F)F)ccc4C(F)(F)F)[C@@]3(C)CC[C@@H]12` gave a z-score [1, 17] of 0.94, a z-score [1, 18] of 0.86 and a z-score [1, 19] of 0.116.

`CN(N=O)C(=O)N[C@H]1C(O)OC(CO)[C@@H](O)[C@H]1O` (some centres not stated) showed a z-score [1, 17] of 0.19, a z-score [1, 18] of 0.37 and a z-score [1, 19] of -0.505.

`O=C(O)C=Cc1ccc(Cn2ccnc2)cc1` gave a z-score [1, 17] of 0.607, a z-score [1, 18] of 0.722 and a z-score [1, 19] of 0.686.

In the case of `CCC(C(=O)O)C1CCC(C)C(C(C)C(O)C(C)C(=O)C(CC)C2OC3(C=CC(O)[C@@]4(CC[C@](C)(C5CC[C@@](O)(CC)C(C)O5)O4)O3)C(C)CC2C)O1` (some centres not stated), the Potency [2] is reported as 1380 nM (active), the Z-AUC ([2]; measured here: PEO1 parental Z-AUC) is reported as -1.77 and the Z-AUC ([2]; measured here: PEO4 Z-AUC) is reported as -1.98. For the same molecule, the Potency [3] was 794 nM (active), the Potency [4] was 891 nM (active) and the Potency [5] was 631 nM (active). The Potency [6] was 1260 nM (active), the Potency [7] was 1120 nM (active) and the Potency [8] was 1120 nM (active). For the same molecule, the Potency [9] was 1260 nM (active), the Potency [10] was 1000 nM (active) and the Potency [11] was 849 nM (active). For the same molecule, the Potency [12] was 601 nM (active), the Potency [13] was 953 nM (active) and the Potency [14] was 269 nM (active). For the same molecule, the Potency [15] was 536 nM (active) and the Potency [16] was 675 nM (active).

`CC(C)N(CC[C@H](c1ccccc1)c1cc(CO)ccc1O)C(C)C` showed a z-score [1, 17] of 0.828, a z-score [1, 18] of 0.666 and a z-score [1, 19] of 0.832.

`CC(=O)N[C@@H]1[C@H](O[C@@H]2c3ccc(c(Cl)c3)Oc3cc4cc(c3O[C@H]3O[C@H](CO)[C@@H](O)[C@H](O)[C@H]3NC(=O)CCCCCCCC(C)C)Oc3ccc(cc3Cl)C[C@H]3NC(=O)[C@H](N)c5ccc(O)c(c5)Oc5cc(O)cc(c5)[C@H](NC3=O)C(=O)N[C@H]4C(=O)N[C@H]3C(=O)N[C@@H]2C(=O)N[C@@H](C(=O)O)c2cc(O)cc(O[C@H]4O[C@H](CO)[C@@H](O)[C@H](O)[C@H]4O)c2-c2cc3ccc2O)O[C@H](CO)[C@@H](O)[C@@H]1O` gave a z-score [1, 17] of 0.106, a z-score [1, 18] of 0.36 and a z-score [1, 19] of 0.292.

With `C[C@H](CCC(=O)O)[C@H]1CC[C@H]2[C@@H]3[C@H](O)C[C@@H]4C[C@H](O)CC[C@]4(C)[C@@H]3CC[C@]12C` the z-score [1, 17] was 0.305, the z-score [1, 18] was 0.277 and the z-score [1, 19] was 0.171.

In the case of `O=C1NC(=O)C(=Cc2ccc3nccc(-c4ccncc4)c3c2)S1`, the Potency ([1]; TFE3-RCC UOK109 viability) is reported as 833 nM (active), the z-score [1, 17] is reported as -1.04 and the z-score [1, 18] is reported as -1.39. For the same molecule, the z-score [1, 19] was -1.83.

With `Cc1[nH]c(C=C2C(=O)Nc3ccccc32)c(C)c1CCC(=O)O` the Potency ([1]; TFE3-RCC UOK109 viability) was 833 nM (active), the z-score [1, 17] was -1.41 and the z-score [1, 18] was -0.97. For the same molecule, the z-score [1, 19] was -1.35.

`Nc1nc(=O)n([C@H]2CSC(CO)O2)cc1F` (some centres not stated) showed a z-score [1, 17] of 0.159, a z-score [1, 18] of 0.427 and a z-score [1, 19] of 0.298.

In the case of `CC(C)N1[N]C(=C2C=c3cc(O)ccc3=N2)c2c(N)ncnc21`, the Potency ([1]; TFE3-RCC UOK109 viability) is reported as 1870 nM (active), the z-score [1, 17] is reported as -1.06 and the z-score [1, 18] is reported as -1.57. The z-score [1, 19] was -0.805.

Molecule `COC(=O)[C@@H]1CC2=CC(=O)CC[C@]2(C)[C@@]23O[C@@H]2C[C@@]2(C)[C@H](CC[C@@]24CCC(=O)O4)[C@@H]13` has a z-score [1, 17] of 0.222, a z-score [1, 18] of 0.454 and a z-score [1, 19] of 0.45.

With `Cc1ccc([N+](=O)[O-])cc1S(=O)(=O)N(C)N=Cc1cnc2ccc(Br)cn12` the Potency ([1]; TFE3-RCC UOK109 viability) was 23.5 nM (active), the z-score [1, 17] was -2.11 and the z-score [1, 18] was -3.04. For the same molecule, the z-score [1, 19] was -2.3.

With `O=C(C=Cc1ccc(CN(CCO)CCc2c[nH]c3ccccc23)cc1)NO` the Potency ([1]; TFE3-RCC UOK109 viability) was 590 nM (active), the z-score [1, 17] was -1.47 and the z-score [1, 18] was -3.24. The z-score [1, 19] was -1.37.

For `C=CC(=O)Nc1cccc(Nc2nc(NC3CCC(N(C)C)CC3)nc3c2ncn3C(C)C)c1` (configuration not stated), the Potency ([1]; TFE3-RCC UOK109 viability) was 46.9 nM (active), the z-score [1, 17] was -3.03 and the z-score [1, 18] was -0.935. It also gave a z-score [1, 19] of -1.36.

With `C[N+]1(C)[C@@H]2C[C@@H](OC(=O)C(O)(c3cccs3)c3cccs3)C[C@H]1[C@@H]1O[C@@H]12` the z-score [1, 17] was 0.526, the z-score [1, 18] was 0.59 and the z-score [1, 19] was 0.677.

`NC[C@H]1O[C@H](O[C@H]2[C@@H](O)[C@@H](O[C@H]3O[C@H](CO)[C@@H](O)[C@H](N)[C@@H]3O)[C@H](N)C[C@@H]2N)[C@H](N)C[C@H]1O` showed a z-score [1, 17] of 2.03, a z-score [1, 18] of 0.18 and a z-score [1, 19] of 1.86.

For `Cc1cc(-c2nnc3n2CCCCC3)c(C)n1-c1ccccc1`, the z-score [1, 17] was 0.931, the z-score [1, 18] was 0.469 and the z-score [1, 19] was 0.656.

With `CC(=O)N1CCN(c2ccc(OCc3nn(C)c(C)c3-c3cccc4c(CCCOc5cccc6ccccc56)c(C(=O)O)n(Cc5cccnc5)c34)cc2)CC1` the Potency ([1]; TFE3-RCC UOK109 viability) was 935 nM (active), the z-score [1, 17] was -1.06 and the z-score [1, 18] was -1.35. For the same molecule, the z-score [1, 19] was -1.45.

With `OC[C@@H](O)[C@@H](O)[C@H](O)[C@@H](O)CO` the z-score [1, 17] was 0.602, the z-score [1, 18] was 0.356 and the z-score [1, 19] was 0.716.

In the case of `CS[C@H]1SC[C@@H]2C(=O)N(C)[C@H](C(C)C)C(=O)OC[C@H](NC(=O)c3cnc4ccccc4n3)C(=O)N[C@H](C)C(=O)N(C)[C@@H]1C(=O)N(C)[C@H](C(C)C)C(=O)OC[C@H](NC(=O)c1cnc3ccccc3n1)C(=O)N[C@H](C)C(=O)N2C`, the Potency ([1]; TFE3-RCC UOK109 viability) is reported as 8.33 nM (active), the z-score [1, 17] is reported as -2.31 and the z-score [1, 18] is reported as -3.01. For the same molecule, the z-score [1, 19] was -2.26.

Molecule `CC1(C)[C@H](O[C@H]2O[C@H](C(=O)O)[C@@H](O)[C@H](O)[C@H]2O[C@@H]2O[C@H](C(=O)O)[C@@H](O)[C@H](O)[C@H]2O)CC[C@@]2(C)[C@H]1CC[C@]1(C)[C@H]2C(=O)C=C2[C@H]3C[C@@](C)(C(=O)O)CC[C@]3(C)CC[C@]21C` has a z-score [1, 17] of 0.831, a z-score [1, 18] of 0.728 and a z-score [1, 19] of 0.774.

Molecule `CC(=O)NC(CS)C(=O)O` (configuration not stated) has a z-score [1, 17] of 0.609, a z-score [1, 18] of 0.0619 and a z-score [1, 19] of 0.159.
